PubChem BioAssay (NCI)
Compounds without any hit were thinned out: in the full panel of roughly 83,000, 20% have a hit.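 Results are percent growth after 48 hours of single-concentration exposure. 100 means growth as in untreated cells, lower positive values show inhibition; negative values down to -100 show cell death.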 Values without a mark were called inactive. The source made the active and inactive calls.

tested on: NCI-H226 lung; experiment: NCI-60 one-dose screen, 48 h (100 = growth as untreated, 0 = no growth, -100 = all killed); settings: 10 µM unless noted
Method: Growth inhibition of the NCI-H226 human Non-Small Cell Lung tumor cell line is measured as a screen for anti-cancer activity. Cells are grown in 96 well plates and exposed to the test compound for 48 hours. Compounds are tested at a single concentration, which is 10^-5 M for most compounds. The reported endpoint is percent growth (GI% or GIPRCNT), where numbers from 0 - 100% represent growth inhibition, and numbers from -100% - 0 represent cell death. For example, a value of 40 represents 60% growth inhibition. A value of 0 means no net growth occurred over the course of the experiment. A value of -40 indicates 40% of cells at the beginning of the experiment died by the end of the experiment. A value of -100 means all cells are dead at the end of the experiment.
NCI-60 Human Tumor Cell Lines Screen was performed using the standard one-dose NCI protocol, which is described in more detail at https://dtp.cancer.gov/discovery_development/nci-60/default.htm.
Compounds with GIPRCNT values below 10 were considered active. Activity score was based on GIPRCNT using the following formula: […]
Score is 0 for GIPRCNT values of 100 or above, 50 for GIPRCNT values of 0, and 100 for GIPRCNT values of -100.

| Compound | growth |
| --- | --- |
| COC(=O)C1=C(C(=O)ON)C2C=CC1(C(Cc1ccccc1)Nc1ccccc1)O2 (stereo not given) | 107% |
| N#Cc1c(NCc2ccccc2I)sc2c1CCCCC2 | 87.5% |
| CC(=O)OC[C@]12CC[C@@H](C(=O)CBr)[C@@H]1[C@H]1CC[C@@H]3[C@@]4(C)CC[C@H](OC(C)=O)C(C)(C)[C@@H]4CC[C@@]3(C)[C@]1(C)CC2 | 100% |
| CC1(C)NCCC[C@]2(C)[C@H]3CC[C@@H]4[C@H]5[C@H](C(=O)/C=C/c6ccco6)CC[C@]5(CO)CC[C@@]4(C)[C@]3(C)CC[C@@H]12 | 94.8% |
| COc1cc(/C=N/NC(=O)c2cnn3c2NC(c2ccccc2)C3)ccc1Oc1ccccc1 (stereo not given) | 54.1% |
| O=C(N/N=C/c1ccc(Oc2ccccc2)cc1)c1cnn2c1NC(c1ccccc1)C2 (stereo not given) | 89.2% |
| COc1cccc(-c2nc3occn3c2-c2ccnc(NCCNS(=O)(=O)c3ccc(C(F)(F)F)cc3)n2)c1 | 75.8% |
| COc1cc(NC(C)CCCNC(=O)CCC(=O)NCCCNCCCCCCCCCCNCCCNC(=O)CCC(=O)NCCCC(C)Nc2cc(OC)cc3cccnc23)c2ncccc2c1 (stereo not given) | 58.6% [8 µM] |
| C=C(C)[C@@H]1CC[C@]2(C(=O)N3CCN(C)CC3)CC[C@]3(C)[C@H](CC[C@@H]4[C@@]5(C)C/C(=C/c6ccncc6)C(=O)C(C)(C)[C@@H]5CC[C@]43C)[C@@H]12 | 61.9% |
| NC(=NCCCOc1ccc(F)cc1)Nc1ccc(I)cc1 | 93.7% |
| CCOC(=O)c1cc(C#N)n2ccc3ccccc3c12 | 97.5% |
| C[C@H]1[C@H](C)CC[C@]2(C(=O)Nc3ccc4ncccc4c3)CC[C@]3(C)C(=CC[C@@H]4[C@@]5(C)CCCNC(C)(C)[C@@H]5CC[C@]43C)[C@H]12 | 110% |
| O=C1Nc2cc(-c3cccc([N+](=O)[O-])c3)ccc2/C1=C/c1ccc[nH]1 | 50.6% |
| ClC1=C(Br)C(Br)(Br)C(=C(Br)Br)C1(Br)Br | 93.6% |
| COc1ccc(C(=O)c2nc3ccccc3n2CC(=O)c2ccc(F)cc2)cc1 | 102% |
| CN1CCN(CCNc2nccc(-c3c(-c4cccc(O)c4)nc4sccn34)n2)S1(=O)=O | 100% |
| N#C/C(=C\c1ccc([N+](=O)[O-])s1)c1nc2cc(Cl)ccc2s1 | -74.1% (active) |
| Oc1ccc(C(c2ccc(O)cc2)c2ccc(Br)cn2)cc1 | -14% (active) |
| CC(=O)CCC(=O)OCc1cc(=O)c(O)co1 | 109% |
| O=C(Nc1ccc(Cl)cc1)c1cc(NCc2cc(O)ccc2O)ccc1O | 95.2% |

| Compound | growth |
| --- | --- |
| CCNc1nc2ccc(Nc3ccnc4cc(Cl)ccc34)cc2[nH]1 | 94.8% |
| Fc1ccc(-c2cn3c(nc4ccccc43)c(-c3ccccc3)n2)cc1 | 97.5% |
| CCCCCN1C=C/C(=C\C(=O)N(C)c2ccc(OC(F)(F)F)cc2)c2ccccc21 | 95% |
| CCOC(=O)c1ccc2c(c1)ncn2-c1ccc(NC(=O)Nc2cccc(C)c2)cc1 | 93.8% |
| C/C=C(\C)C(=O)NC1=CC[C@@]2(C)C(=CCC3C2CC[C@@]2(C)C3CC[C@@H]2C(C)N(C)C)C1=O (stereo not given in full) | 89.6% |
| CCN1C(=O)/C(=C/C(=O)OC)S/C1=N\NC(=O)c1cc2ccc1/C=C\c1ccc(cc1)/C=C\2 | 92.7% |
| CNC(=O)c1cncc(Cn2nc(C)c(NC(=O)c3ccc(COc4ccc(C(F)(F)F)cc4C)cc3)c2C)c1 | 58.1% |
| Brc1ccc(Nc2csc(-c3ccccn3)n2)cc1 | 70.1% |
| COc1ccc(C(=O)CC#N)cc1 | 98% |
| O=C(CSc1nc2sc3c(c2c(=O)n1-c1ccc(Cl)cc1)CCCC3)Nc1nc(-c2cccc(Br)c2)cs1 | 64% |
| CCOC(=O)Oc1c(OC)cc(C(=O)c2ccc(OC)c(OC(=O)CCl)c2OC)cc1OC | 64.5% |
| COc1cccc(-c2nc3occn3c2-c2ccnc(NCCNS(=O)(=O)c3cccc4ccccc34)n2)c1 | 99.6% |
| CCCCOc1ccc(/C(C)=N/Nc2cc(C)nc3ccc(Br)cc23)cc1 | 89.6% |
| O=C(/C=C(/C=C/c1csc2ccccc12)OB(F)F)/C=C/c1csc2ccccc12 | 27.9% |
| CC1=C(C(=O)/C=C/c2ccc(N(C)C)cc2)C(c2ccccc2)NC(=S)N1 (stereo not given) | 93.8% |
| O=[N+]([O-])c1ccc(NC(=S)N/N=C/c2cc3ccccc3n3nnnc23)cc1 | 72% |
| CC/C(=C\c1ccc(OC)cc1)C(=O)c1ccc(OC)cc1 | 93.7% |
| O=C(Nc1ccc(F)cc1)Nc1ccc(NC(=O)c2cc(Cl)nc3ccccc23)cc1 | 52.8% |
| COc1cccc(-c2ccc3c(c2)NC(=O)/C3=C\c2ccc[nH]2)c1 | 50.5% |
| NC(=S)N1N=C(c2ccccc2)CC1c1cn(-c2ccccc2)nc1-c1ccc(OCc2ccccc2)cc1 (stereo not given) | 98.4% |
